PubChem BioAssay AID1159580 (chemical genetic matrix, 2015)
The whole screen tested about 5,500 compounds, of which about 2,000 (36%) were called active. Roughly 18% stayed inconclusive and do not appear here. No stated cut-off is given here; in the data, active means normalized growth mostly below about 0.91 (no sharp cut-off); inconclusive means no clear call, values can overlap the other calls; inactive means mostly above about 0.92. The list shows a part of the results.

Experiment: chemical genetic growth profiling, strain panel (AID 1159580);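 further: tested at 20 µM; growth read once vehicle control cultures reached saturation at 30 °C; 1 = growth at the plate median or of vehicle wells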
Details: growth OD

Measured: normalized growth

CN1CCN(C(c2ccccc2)c2ccccc2)CC1
inactive: S. cerevisiae deletion strains, locus YJR075W, strain HOC1, stronger effect = lower value 1 | S. cerevisiae deletion strains, locus YKL009W, strain mrt4, stronger effect = lower value 0.963 | S. cerevisiae deletion strains, locus YKL068W, stronger effect = lower value 0.977 | S. cerevisiae deletion strains, locus YKL085W, strain MDH1 (second series), stronger effect = lower value 0.973 | S. cerevisiae deletion strains, locus YKL085W, strain MDH1, stronger effect = lower value 0.973 | S. cerevisiae deletion strains, locus YKL160W, strain elf1, stronger effect = lower value 0.965 | S. cerevisiae deletion strains, locus YKL190W, strain CNB1, stronger effect = lower value 0.974 | S. cerevisiae deletion strains, locus YKR001C, strain vps1, stronger effect = lower value 0.974 | S. cerevisiae deletion strains, locus YKR026C, strain gcn3, stronger effect = lower value 0.992 | S. cerevisiae deletion strains, locus YKR091W, strain srl3, stronger effect = lower value 0.98 | S. cerevisiae deletion strains, locus YLL001W, strain dnm1, stronger effect = lower value 0.996 | S. cerevisiae deletion strains, locus YLL026W, stronger effect = lower value 0.999 | S. cerevisiae deletion strains, locus YLL041C, strain sdh2, stronger effect = lower value 0.971 | S. cerevisiae deletion strains, locus YLR027C, strain aat2, stronger effect = lower value 0.985 | S. cerevisiae deletion strains, locus YLR039C, strain RIC1, stronger effect = lower value 1 | S. cerevisiae deletion strains, locus YLR058C, strain SHM2, stronger effect = lower value 0.999 | S. cerevisiae deletion strains, locus YLR102C, strain apc9, stronger effect = lower value 0.967 | S. cerevisiae deletion strains, locus YLR113W, strain HOG1, stronger effect = lower value 0.994 | S. cerevisiae deletion strains, locus YLR221C, strain rsa3, stronger effect = lower value 1.02 | S. cerevisiae deletion strains, locus YLR258W, strain gsy2, stronger effect = lower value 0.978 | S. cerevisiae deletion strains, locus YLR262C, strain YPT6 (second series), stronger effect = lower value 1 | S. cerevisiae deletion strains, locus YLR262C, strain YPT6, stronger effect = lower value 1.03 | S. cerevisiae deletion strains, locus YLR268W, strain sec22, stronger effect = lower value 0.965 | S. cerevisiae deletion strains, locus YLR320W, strain mms22, stronger effect = lower value 0.992 | S. cerevisiae deletion strains, locus YLR330W, strain CHS5, stronger effect = lower value 0.989 | S. cerevisiae deletion strains, locus YLR342W, strain FKS1 (second series), stronger effect = lower value 1.03 | S. cerevisiae deletion strains, locus YLR342W, strain FKS1, stronger effect = lower value 0.991 | S. cerevisiae deletion strains, locus YLR357W, strain rsc2, stronger effect = lower value 0.948 | S. cerevisiae deletion strains, locus YLR370C, strain arc18, stronger effect = lower value 0.989 | S. cerevisiae deletion strains, locus YLR371W, strain rom2, stronger effect = lower value 0.974 | S. cerevisiae deletion strains, locus YLR384C, strain iki3, stronger effect = lower value 0.965 | S. cerevisiae deletion strains, locus YLR418C, strain cdc73, stronger effect = lower value 0.934 | S. cerevisiae deletion strains, locus YML016C, strain PPZ1, stronger effect = lower value 1 | S. cerevisiae deletion strains, locus YML032C, strain rad52, stronger effect = lower value 0.959 | S. cerevisiae deletion strains, locus YML120C, strain ndi1, stronger effect = lower value 0.99 | S. cerevisiae deletion strains, locus YML124C, strain tub3, stronger effect = lower value 0.968 | S. cerevisiae deletion strains, locus YMR058W, strain fet3, stronger effect = lower value 1.01 | S. cerevisiae deletion strains, locus YMR078C, strain ctf18, stronger effect = lower value 0.973 | S. cerevisiae deletion strains, locus YMR125W, strain sto1, stronger effect = lower value 0.95 | S. cerevisiae deletion strains, locus YMR129W, stronger effect = lower value 0.996 | S. cerevisiae deletion strains, locus YMR205C, strain PFK2, stronger effect = lower value 0.963 | S. cerevisiae deletion strains, locus YMR223W, strain ubp8, stronger effect = lower value 0.991 | S. cerevisiae deletion strains, locus YMR231W, strain pep5, stronger effect = lower value 0.994 | S. cerevisiae deletion strains, locus YMR263W, strain SAP30, stronger effect = lower value 0.997 | S. cerevisiae deletion strains, locus YMR307W, strain GAS1, stronger effect = lower value 1.02 | S. cerevisiae deletion strains, locus YNL067W, strain RPL9B, stronger effect = lower value 0.996 | S. cerevisiae deletion strains, locus YNL071W, strain lat1, stronger effect = lower value 0.984 | S. cerevisiae deletion strains, locus YNL128W, strain TEP1, stronger effect = lower value 0.991 | S. cerevisiae deletion strains, locus YNL153C, strain GIM3, stronger effect = lower value 1 | S. cerevisiae deletion strains, locus YNL183C, strain NPR1, stronger effect = lower value 0.937 | S. cerevisiae deletion strains, locus YNL209W, strain ssb2, stronger effect = lower value 0.978 | S. cerevisiae deletion strains, locus YNL233W, strain BNI4, stronger effect = lower value 1 | S. cerevisiae deletion strains, locus YNL248C, strain rpa49, stronger effect = lower value 0.932 | S. cerevisiae deletion strains, locus YNL250W, strain rad50, stronger effect = lower value 0.987 | S. cerevisiae deletion strains, locus YNL271C, strain bni1, stronger effect = lower value 0.974 | S. cerevisiae deletion strains, locus YNL298W, strain CLA4, stronger effect = lower value 0.975 | S. cerevisiae deletion strains, locus YNL307C, strain MCK1, stronger effect = lower value 0.962 | S. cerevisiae deletion strains, locus YNL322C, strain KRE1 (second series), stronger effect = lower value 0.978 | S. cerevisiae deletion strains, locus YNL322C, strain KRE1, stronger effect = lower value 0.991 | S. cerevisiae deletion strains, locus YNR049C, strain mso1, stronger effect = lower value 0.99 | S. cerevisiae deletion strains, locus YNR052C, strain pop2, stronger effect = lower value 0.953 | S. cerevisiae deletion strains, locus YOL006C, strain TOP1, stronger effect = lower value 0.929 | S. cerevisiae deletion strains, locus YOL012C, strain htz1 1.39 | S. cerevisiae deletion strains, locus YOL147C, strain pex11, stronger effect = lower value 0.978 | S. cerevisiae deletion strains, locus YOR001W, strain rrp6, stronger effect = lower value 0.993 | S. cerevisiae deletion strains, locus YOR061W, strain CKA2, stronger effect = lower value 1 | S. cerevisiae deletion strains, locus YOR069W, strain VPS5, stronger effect = lower value 0.998 | S. cerevisiae deletion strains, locus YOR070C, strain gyp1, stronger effect = lower value 0.979 | S. cerevisiae deletion strains, locus YOR080W, strain dia2, stronger effect = lower value 0.986 | S. cerevisiae deletion strains, locus YOR083W, strain WHI5, stronger effect = lower value 0.948 | S. cerevisiae deletion strains, locus YOR106W, strain vam3, stronger effect = lower value 0.995 | S. cerevisiae deletion strains, locus YOR136W, strain idh2, stronger effect = lower value 0.971 | S. cerevisiae deletion strains, locus YOR144C, strain elg1, stronger effect = lower value 0.96 | S. cerevisiae deletion strains, locus YOR184W, strain ser1, stronger effect = lower value 0.994 | S. cerevisiae deletion strains, locus YOR231W, strain MKK1, stronger effect = lower value 0.987 | S. cerevisiae deletion strains, locus YOR265W, strain rbl2, stronger effect = lower value 0.98 | S. cerevisiae deletion strains, locus YOR270C, strain vph1, stronger effect = lower value 0.914 | S. cerevisiae deletion strains, locus YOR290C, strain snf2, stronger effect = lower value 0.974 | S. cerevisiae deletion strains, locus YOR316C, strain cot1, stronger effect = lower value 0.958 | S. cerevisiae deletion strains, locus YPL051W, strain arl3, stronger effect = lower value 0.979 | S. cerevisiae deletion strains, locus YPL055C, strain LGE1, stronger effect = lower value 0.975 | S. cerevisiae deletion strains, locus YPL078C, strain atp4, stronger effect = lower value 0.974 | S. cerevisiae deletion strains, locus YPL106C, strain sse1, stronger effect = lower value 0.949 | S. cerevisiae deletion strains, locus YPL240C, strain hsp82, stronger effect = lower value 1.01 | S. cerevisiae deletion strains, locus YPL241C, strain CIN2, stronger effect = lower value 0.994 | S. cerevisiae deletion strains, locus YPL256C, strain CLN2, stronger effect = lower value 0.995 | S. cerevisiae deletion strains, locus YPR119W, strain clb2, stronger effect = lower value 0.977 | S. cerevisiae deletion strains, locus YPR141C, strain kar3, stronger effect = lower value 0.954 | S. cerevisiae deletion strains, locus YPR163C, strain tif3, stronger effect = lower value 0.971 | S. cerevisiae deletion strains, locus YPR167C, strain met16, stronger effect = lower value 0.958 | S. cerevisiae deletion strains, strain wtn01, stronger effect = lower value 0.979 | S. cerevisiae strains, strain wild type, stronger effect = lower value 1.01
